This note sets out measurements from the supplement of paper PMC7184167.

Where a name gives a salt, the structure may show the parent alone.

For this experiment, the system named is replication-induced senescent mouse newborn dermal fibroblasts (NBF). Put plainly: relative cell viability of senescent cells (fraction); higher = less killing of senescent cells. The settings on record: 1 µM; 3 days. As for the experimental part:
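Replication-induced senescent newborn mouse skin fibroblasts (NBFs) in 24-well plates were treated with a Selleck FDA-approved drug library at 1 µM for 3 days.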
Turning to `Clc1ccc(Nc2nnc(Cc3ccncc3)c3ccccc23)cc1` [Vatalanib (PTK787) 2HCl], the relative cell viability is 0.741.
To `CCCC(CCC)C(=O)O` [Divalproex Sodium] belongs 1.11; to `CN1C(C(=O)Nc2ccccn2)=C(O)c2ccccc2S1(=O)=O` [Piroxicam], 0.562; to `CCC[C@H](NC(=O)[C@@H]1[C@H]2CCC[C@H]2CN1C(=O)[C@@H](NC(=O)[C@@H](NC(=O)c1cnccn1)C1CCCCC1)C(C)(C)C)C(=O)C(=O)NC1CC1` [Telaprevir (VX-950)], 0.411.
With `CC1(C)O[C@@H]2C[C@H]3[C@@H]4CCC5=CC(=O)C=C[C@]5(C)[C@H]4[C@@H](O)C[C@]3(C)[C@]2(C(=O)CO)O1` [Desonide] the figure was 1.14.
With `CO/N=C(\C(=O)N[C@@H]1C(=O)N2C(C(=O)OCOC(=O)C(C)(C)C)=C(/C=C\c3scnc3C)CS[C@H]12)c1csc(N)n1` [Cefditoren Pivoxil] the figure was 0.949; with `C[C@H](NCc1ccc(OCc2cccc(F)c2)cc1)C(N)=O` [Safinamide Mesylate], 0.955; with `O=C(O)C[C@H](O)C[C@H](O)/C=C/c1c(C2CC2)nc2ccccc2c1-c1ccc(F)cc1` [Pitavastatin Calcium], 1.08.
The molecule `CCC(C)(C)C(=O)O[C@H]1C[C@@H](C)C=C2C=C[C@H](C)[C@H](CC[C@@H]3C[C@@H](O)CC(=O)O3)[C@H]21` [Simvastatin] came in with a relative cell viability of 0.965.
To `CC(C(=O)O)c1ccc(-c2ccccc2)c(F)c1` (configuration not stated) [Flurbiprofen] belongs 1.04.
With `Cc1cn[nH]c1` [Fomepizole] the figure was 1.07.
To `O=C(O)c1cc(/N=N/c2ccc(S(=O)(=O)Nc3ccccn3)cc2)ccc1O` [Sulfasalazine] belongs 1.3.
In turn, `CC(C)c1nc(CN(C)C(=O)N[C@H](C(=O)N[C@@H](Cc2ccccc2)C[C@H](O)[C@H](Cc2ccccc2)NC(=O)OCc2cncs2)C(C)C)cs1` [Ritonavir] registered a relative cell viability of 1.15.
As for `c1ccc2[nH]c(-c3cscn3)nc2c1` [Thiabendazole], the relative cell viability is 1.03.
Molecule `Nc1nc(=O)[nH]cc1F` [Flucytosine] returned a relative cell viability of 0.996.
For `CCOc1ccccc1OCCN[C@H](C)Cc1ccc(OC)c(S(N)(=O)=O)c1` [Tamsulosin hydrochloride], the relative cell viability worked out at 1.1.
In the case of `N=C(N)NC(=O)c1nc(Cl)c(N)nc1N` [Amiloride HCl], the relative cell viability was 0.768.
To `CC(C)C[C@H](NC(=O)[C@@H](NC(=O)c1cccc(-c2ccccc2)n1)[C@@H](C)O)B(O)O` belongs 1.1.
To `Cc1cccc(Nc2ccncc2S(=O)(=O)NC(=O)NC(C)C)c1` [Torsemide] belongs 0.965; to `CN1CCC(=C2c3ccccc3CCc3sccc32)CC1` [Pizotifen Malate], 0.0212.
With `Cc1nc2n(c(=O)c1CCN1CCC(c3noc4cc(F)ccc34)CC1)CCCC2` [Risperidone] the figure was 0.76; with `CCCc1nc2c(C)cc(-c3nc4ccccc4n3C)cc2n1Cc1ccc(-c2ccccc2C(=O)O)cc1` [Telmisartan], 1.15; with `CCCCC[C@H](O)/C=C/[C@H]1[C@H](O)CC(=O)[C@@H]1CCCCCCC(=O)O` [Alprostadil], 0.875.
`CCn1cc(C(=O)O)c(=O)c2cc(F)c(N3CCNCC3)nc21` [Enoxacin] displayed a relative cell viability of 1.05.
To `Nc1cccc2c1CN(C1CCC(=O)NC1=O)C2=O` (configuration not stated) [Lenalidomide (CC-5013)] belongs 1.04; to `Nc1ccn([C@@H]2CS[C@H](CO)O2)c(=O)n1` [Lamivudine], 0.759.
The molecule `C[C@]12CC[C@@H]3c4ccc(O)cc4CC[C@H]3[C@@H]1CCC2=O` [Estrone] showed a relative cell viability of 1.
With `CC(C)(C)C(=O)OCOP(=O)(COCCn1cnc2c(N)ncnc21)OCOC(=O)C(C)(C)C` [Adefovir Dipivoxil] the figure was 0.924.
With `CCCCc1nc2cc(/C=C/C(=O)NO)ccc2n1CCN(CC)CC` [Pracinostat (SB939)] the figure was 1.01; with `C[C@@H](Oc1cc(-c2cnn(C3CCNCC3)c2)cnc1N)c1c(Cl)ccc(F)c1Cl`, 0.71.
To `CN(C)CC/C=C1/c2ccccc2Sc2ccc(Cl)cc21` [Chlorprothixene] belongs 1.1.
`CO[C@H]1C[C@@H]2CC[C@@H](C)[C@@](O)(O2)C(=O)C(=O)N2CCCC[C@H]2C(=O)O[C@H]([C@H](C)C[C@@H]2CC[C@@H](O)[C@H](OC)C2)CC(=O)[C@H](C)/C=C(\C)[C@@H](O)[C@@H](OC)C(=O)[C@H](C)C[C@H](C)/C=C/C=C/C=C/1C` [Rapamycin (Sirolimus)] gave a relative cell viability of 0.735.
